High-throughput results (PubChem BioAssay)
Tau fibril ThT – inhibitors of human tau fibril formation, thioflavin T binding; P10636; recombinant tau K18 P301L, heparin-induced fibrillization, ThT fluorescence; Potency, µM (series often up to 57.4 µM), inactives show top-dose activity, negative = inhibition, actives largely listed as inhibitors; 2.1% of 270,000 active; note: nearly all actives have a fitted effect of over 55% in size
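Using a mix of unlabeled (15 uM) and Alexa 594-labeled (0.24 uM) tau K18 P301L, heparin-triggered fibrillization over 6 hr at 37 C was scored by ThT fluorescence.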
Tau fluor cs – counter-screen for tau fibril formation inhibitors | tau K18 P301L (four-repeat tau fragment) Alexa594 fluorescence, heparin fibrillization | Potency, µM (doses to about 57.7 µM), without a hit: at the highest dose activity change, negative = decrease | 0.93% of 280,000 active | AID 1463; note: nearly all actives have a fitted effect of over 55% in size
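Human K18 P301L tau (15 uM unlabeled plus 0.24 uM Alexa 594-labeled, final) in 100 mM sodium acetate pH 7 was mixed with compound and 20 uM heparin and incubated 6 hr at 37 C.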
Tau fibril FP – tau fibrillization inhibition (FP). Potency, µM (top dose mostly 57.7 µM), inactives show at the highest dose activity, negative = inhibition, usual class: inhibitors. K18 P301L tau heparin fibrillization, Alexa594 FP, 6 h. P10636. AID 1468. 0.39% of 280,000 active; note: nearly all actives have a fitted effect of over 55% in size
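Quantitative HTS format: compounds meet 15 uM recombinant K18 P301L tau and Alexa 594-tau tracer in 100 mM sodium acetate pH 7; 20 uM heparin triggers fibrillization at 37 C over 6 hr; FP gives the signal.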
Gal4-VP16 FLuc – counter-screen for ROR gamma inhibitors: Gal4-VP16 reporter; Drosophila S2 Gal4-VP16 UAS-luciferase, luminescence, 20 h; Potency, µM (titrated, usually from 53.6 µM), for the others: at the top dose activity, negative = inhibition, most hits filed as inhibitors; 3.5% of 310,000 active; AID 2546;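 note: Gal4-VP16 expression switched on by copper sulfate through the metallothionein promoter; nearly all actives have a fitted effect of over 50% in size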
RORgamma inh – blocks mouse ROR gamma transcriptional activity | P51450 | Drosophila S2 Gal4-RORgamma UAS-luciferase reporter, 20 h | Potency, µM (doses to about 53.6 µM), for the others: at the top dose activity change, negative = inhibition, most hits filed as inhibitors | 5.4% of 310,000 active | AID 2551; note: nearly all actives have a fitted effect of over 60% in size
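Stable Schneider cell line, Gal4 DNA-binding domain fused to ROR gamma, UAS-luciferase. Cmpd 1 hr RT → CuSO4 700 uM final → 20 hr RT → luciferase reagent 10 min → luminescence.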
An asterisk follows results filed as active; u = inconclusive; x = not tested or not shown. In the library only some 7.3% were active in any assay of this set; here they are far more common. Calls come from the whole dose curve; as a rule, active = well fitted curve in the direction sought with a large enough effect; inconclusive = small, poorly fitted or top-dose-only effect, or another doubt; inactive = no such curve, though single readings can be large; an effect the other way counts as inactive or inconclusive. % is set by controls: 0 for no effect and ±100 for the full control effect; potency is the fitted concentration of half-maximal effect.

SMILES	Tau fibril ThT	Tau fluor cs	Tau fibril FP	Gal4-VP16 FLuc	RORgamma inh
COc1cc2[nH]c(=S)nc(NCc3ccc(Cl)cc3)c2cc1OC	x	x	x	7.1µM*	5µM*
CCOc1cc(C(=O)Nc2cc(C)on2)cc(OCC)c1OCC	-9%	-1%	0%	1%	2.2µM*
CCOc1ccc(NC(=O)Cn2c(=O)n(Cc3ccccc3)c(=O)c3sc4ccccc4c32)cc1	8%	2%	-18%	x	x
COC(=O)/C=C(\C)N=Nc1c(O)[nH]c2ccccc12	11µM*	-20%	-6%	-10%	11%
CCNc1nc(NC(C)(C)C)nc(SC(C(C)=O)C(C)=O)n1	-3%	-3%	-3%	-22%	u
C/C(CC(=O)Nc1ccc(Cl)cc1C(F)(F)F)=N\NC(=O)c1cccs1	x	-6%	-1%	u	-80%
CC1CCN(C(=O)C2CCN(S(=O)(=O)c3cccc4nsnc34)CC2)CC1	-5%	-5%	-7%	3%	2%
COc1ccc(-n2c(=S)[nH]c3cc(C(=O)N4CCN(c5ccccc5)CC4)ccc3c2=O)c(OC)c1	x	x	x	13µM*	u
